# From PubChem BioAssay (EPA / NIEHS)
# Results filed as inconclusive are left out. The source made the active and inactive calls. The calls were made as follows, unless noted: active = hit-call score of the fitted dose curve at least 0.9, where 1 is the maximum; inactive = score below 0.9.
# Columns and labels:
# [1] = ATG_NFI_CIS: Attagene CIS-FACTORIAL HepG2 Assay for human Nuclear Factor I (NFI) (AID 2282989); conditions: HepG2 cis-regulatory reporter, NFI response element transcription; actives raise or lower the signal
# Method in brief: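 Reporter transcripts were measured by RT-PCR with fluorescent primer extension and capillary electrophoresis 24 h post-treatment. HepG2 cells carried transiently transfected cis-regulated reporter constructs reporting endogenous factor activity; gain or loss fitted against DMSO baseline.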
# [2] = ATG_NRF2_ARE_CIS: Attagene CIS-FACTORIAL HepG2 Assay for human Nuclear Factor Erythroid 2 Related Factor 2 (NFR2) response to Antioxidant Response Elements (ARE) (AID 2282992); conditions: HepG2 Attagene ARE/NRF2 reporter, transcription factor activity; actives raise or lower the signal;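 as to AC50: reporter mRNA level measured by RT-PCR and capillary electrophoresis fluorescence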
# Method in brief: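 Cis-factorial assay: transfected HepG2 reporter library, 24 h dosing, mRNA readout via RT-PCR/CE; DMSO-referenced bidirectional analysis.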
# [3] = ATG_Oct_MLP_CIS: Attagene CIS-FACTORIAL HepG2 Assay for human Octamer-Binding Transcription Factor (Oct) (AID 2282993); conditions: HepG2 Attagene cis-factorial Oct reporter, mRNA; actives raise or lower the signal
# Method in brief: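 Readout is reporter transcript level from RT-PCR with fluorescent primer extension and capillary electrophoresis, fitted in both directions against DMSO. Transfected HepG2 reporter units report endogenous factor activity after 24 h dosing.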
# [4] = target: Cellular tumor antigen p53 (Homo sapiens) (UniProt P04637); assay: ATG_p53_CIS: Attagene CIS-FACTORIAL HepG2 Assay for human p53 Transcription Factor (AID 2282994); conditions: HepG2 p53 cis-element reporter, Attagene mRNA; actives raise or lower the signal
# Sequence of Cellular tumor antigen p53 (Homo sapiens) (P04637 whole entry, looked up): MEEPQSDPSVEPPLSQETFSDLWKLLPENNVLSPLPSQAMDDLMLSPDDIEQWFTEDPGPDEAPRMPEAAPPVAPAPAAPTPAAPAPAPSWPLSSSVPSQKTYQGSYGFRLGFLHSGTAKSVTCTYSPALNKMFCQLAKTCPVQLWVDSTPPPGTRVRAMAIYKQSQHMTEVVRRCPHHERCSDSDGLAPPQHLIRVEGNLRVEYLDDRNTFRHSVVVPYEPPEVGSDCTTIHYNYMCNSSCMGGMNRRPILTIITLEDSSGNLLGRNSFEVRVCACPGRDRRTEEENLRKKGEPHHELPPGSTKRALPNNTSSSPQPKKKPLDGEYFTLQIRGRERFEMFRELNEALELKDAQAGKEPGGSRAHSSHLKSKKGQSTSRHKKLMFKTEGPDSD
# Method in brief: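 Using HepG2 hepatoma cells carrying cis-acting multiplexed reporters, mRNA induction is detected after a 24 h exposure. Gain- and loss-of-signal responses are fitted relative to DMSO-treated cells.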
# [5] = BSK_3C_TissueFactor: BioMAP Diversity Plus: 3C Assay for Tissue Factor Biomarker Activity (AID 2282997); conditions: BioMAP 3C HUVEC, tissue factor biomarker readout; actives raise or lower the signal
# Method in brief: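 Primary human umbilical vein endothelial cells in the 3C system were exposed to test chemical for 24 h, then Tissue Factor measured by ELISA. Activity was fitted bidirectionally against DMSO as negative control and baseline.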
# [6] = BSK_3C_uPAR: BioMAP Diversity Plus: 3C Assay for Urokinase-type plasminogen activator receptor (uPAR) Biomarker Activity (AID 2282998); conditions: BioMAP 3C HUVEC, uPAR biomarker ELISA; actives raise or lower the signal
# Method in brief: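 Cell-surface uPAR on HUVEC (3C system) read by ELISA at 24 h post-treatment, with DMSO as baseline and fitting in both directions. Parallel cultures stained with SRB to flag overt cytotoxicity.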
# [7] = BSK_3C_VCAM1: BioMAP Diversity Plus: 3C Assay for Vascular cell adhesion molecule 1 (VCAM1) Biomarker Activity (AID 2282999); conditions: BioMAP 3C HUVEC, VCAM1 ELISA, cytokine-stimulated; actives raise or lower the signal
# Method in brief: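 Human umbilical vein endothelial cells were dosed with compound for 24 h, after which cell-surface VCAM-1 was quantified by ELISA. Bidirectional curve fitting used DMSO as negative control and activity baseline.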
# [8] = target: human Peroxisome Proliferator-activated Receptor alpha (PPARa), PPARA (gene 5465) (UniProt Q07869); assay: ATG_PPARa_TRANS: Attagene TRANS-FACTORIAL HepG2 Assay for human Peroxisome Proliferator-activated Receptor alpha (PPARa) (AID 2283001; active = hit-call score of the fitted dose curve at least 0.9, where 1 is the maximum)
# Sequence of human Peroxisome Proliferator-activated Receptor alpha (PPARa), PPARA (gene 5465) (Q07869 whole entry, looked up, the tested form may be a part): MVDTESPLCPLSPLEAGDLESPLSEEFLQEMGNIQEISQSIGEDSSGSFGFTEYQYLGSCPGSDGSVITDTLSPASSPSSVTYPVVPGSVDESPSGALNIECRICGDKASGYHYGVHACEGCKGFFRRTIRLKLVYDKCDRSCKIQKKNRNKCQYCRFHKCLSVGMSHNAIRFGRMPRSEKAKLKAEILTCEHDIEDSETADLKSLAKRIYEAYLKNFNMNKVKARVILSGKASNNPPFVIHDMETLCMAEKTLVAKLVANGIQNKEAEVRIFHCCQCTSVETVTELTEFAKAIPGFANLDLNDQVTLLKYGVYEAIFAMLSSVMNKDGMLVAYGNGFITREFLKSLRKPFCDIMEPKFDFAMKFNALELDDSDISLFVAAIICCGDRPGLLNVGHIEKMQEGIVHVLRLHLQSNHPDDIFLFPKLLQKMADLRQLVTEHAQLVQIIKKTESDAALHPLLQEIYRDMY
# Method in brief: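 Gain-of-signal endpoint: reporter mRNA induction relative to DMSO, detected by fluorescent RT-PCR and capillary electrophoresis. HepG2 cells transiently carried GAL4-UAS-driven reporter units plus NR-Gal4 fusion; exposure lasted 24 h.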
# [9] = read-out: Intercellular Adhesion Molecule 1 (ICAM1), ICAM1 (gene 3383); assay: BSK_3C_ICAM1: BioMAP Diversity Plus: 3C Assay for Intercellular Adhesion Molecule 1 (ICAM1) Biomarker Activity (AID 2283003); conditions: primary human endothelial cells (HUVEC); actives raise or lower the signal
# Method in brief: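 HUVEC primary cells stimulated under 3C conditions; ICAM1 measured by ELISA 24 h after compound dosing. Curves fitted bidirectionally against the DMSO baseline. Overt cytotoxicity checked by SRB staining of parallel cultures.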
# [10] = BSK_3C_Proliferation: Cell Proliferation Assessment in the BioMAP Diversity Plus: 3C Assay (AID 2283006); conditions: primary human endothelial cells (HUVEC);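 as to AC50: potency may reflect either rise or fall in cell number versus DMSO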
# Method in brief: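 Subconfluent HUVEC (3C system) cultured with chemical; relative cell number read at 48 h by sulforhodamine B total-protein staining (0.1% SRB after 10% TCA fixation, 560 nm). Bidirectional fit relative to DMSO.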
# [11] = target: Peroxisome proliferator-activated receptor gamma (Homo sapiens) (UniProt P37231); assay: ATG_PPARg_TRANS: Attagene TRANS-FACTORIAL HepG2 Assay for human Peroxisome Proliferator-activated Receptor-gamma (PPARg) (AID 2283007; active = hit-call score of the fitted dose curve at least 0.9, where 1 is the maximum)
# Sequence of Peroxisome proliferator-activated receptor gamma (Homo sapiens) (P37231 whole entry, looked up): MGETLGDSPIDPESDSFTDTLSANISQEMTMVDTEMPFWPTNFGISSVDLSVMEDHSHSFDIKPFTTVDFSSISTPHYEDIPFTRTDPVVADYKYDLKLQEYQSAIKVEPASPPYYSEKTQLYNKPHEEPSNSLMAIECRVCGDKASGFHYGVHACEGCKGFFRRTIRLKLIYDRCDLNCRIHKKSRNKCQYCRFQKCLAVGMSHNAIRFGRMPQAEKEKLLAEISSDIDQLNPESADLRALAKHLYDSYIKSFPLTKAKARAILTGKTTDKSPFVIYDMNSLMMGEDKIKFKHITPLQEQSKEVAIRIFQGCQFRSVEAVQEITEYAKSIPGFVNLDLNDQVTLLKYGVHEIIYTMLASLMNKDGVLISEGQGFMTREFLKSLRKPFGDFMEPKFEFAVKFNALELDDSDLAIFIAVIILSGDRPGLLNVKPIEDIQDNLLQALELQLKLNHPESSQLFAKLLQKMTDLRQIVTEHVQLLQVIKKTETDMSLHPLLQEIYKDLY
# Method in brief: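 Human hepatoma HepG2, transient MRTU transfection, 24 h treatment. mRNA reporter signal by RT-PCR plus capillary electrophoresis, fluorescence detection; fitted for increase over DMSO negative control.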
# [12] = target: Nuclear receptor subfamily 1 group I member 2 (Homo sapiens) (UniProt O75469); assay: ATG_PXR_TRANS: Attagene TRANS-FACTORIAL HepG2 Assay for human Pregnane X Receptor (PXR) (AID 2283008; active = hit-call score of the fitted dose curve at least 0.9, where 1 is the maximum)
# Sequence of Nuclear receptor subfamily 1 group I member 2 (Homo sapiens) (O75469 whole entry, looked up, the tested form may be a part): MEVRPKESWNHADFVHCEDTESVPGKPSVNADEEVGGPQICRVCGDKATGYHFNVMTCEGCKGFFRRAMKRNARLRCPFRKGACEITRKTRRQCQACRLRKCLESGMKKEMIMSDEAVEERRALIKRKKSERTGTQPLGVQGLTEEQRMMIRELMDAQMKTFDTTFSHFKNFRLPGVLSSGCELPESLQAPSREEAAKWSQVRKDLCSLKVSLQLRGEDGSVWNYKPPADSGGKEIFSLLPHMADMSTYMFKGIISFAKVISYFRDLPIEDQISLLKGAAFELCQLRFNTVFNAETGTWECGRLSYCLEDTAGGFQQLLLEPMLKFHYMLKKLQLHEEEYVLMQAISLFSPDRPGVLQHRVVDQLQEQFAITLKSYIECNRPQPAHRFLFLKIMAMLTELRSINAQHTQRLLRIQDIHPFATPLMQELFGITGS
# Method in brief: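 Fluorescence intensity of FAM-labelled, HpaI-digested reporter amplicons, separated by capillary electrophoresis, quantifies induction. HepG2 cells with PXR-Gal4 trans-reporter system were exposed 24 h; DMSO defines baseline.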
# [13] = target: human Retinoic Acid Receptor gamma (RARg), RARG (gene 5916) (UniProt P13631); assay: ATG_RARg_TRANS: Attagene TRANS-FACTORIAL HepG2 Assay for human Retinoic Acid Receptor gamma (RARg) (AID 2283009; active = hit-call score of the fitted dose curve at least 0.9, where 1 is the maximum)
# Sequence of human Retinoic Acid Receptor gamma (RARg), RARG (gene 5916) (P13631 whole entry, looked up, the tested form may be a part): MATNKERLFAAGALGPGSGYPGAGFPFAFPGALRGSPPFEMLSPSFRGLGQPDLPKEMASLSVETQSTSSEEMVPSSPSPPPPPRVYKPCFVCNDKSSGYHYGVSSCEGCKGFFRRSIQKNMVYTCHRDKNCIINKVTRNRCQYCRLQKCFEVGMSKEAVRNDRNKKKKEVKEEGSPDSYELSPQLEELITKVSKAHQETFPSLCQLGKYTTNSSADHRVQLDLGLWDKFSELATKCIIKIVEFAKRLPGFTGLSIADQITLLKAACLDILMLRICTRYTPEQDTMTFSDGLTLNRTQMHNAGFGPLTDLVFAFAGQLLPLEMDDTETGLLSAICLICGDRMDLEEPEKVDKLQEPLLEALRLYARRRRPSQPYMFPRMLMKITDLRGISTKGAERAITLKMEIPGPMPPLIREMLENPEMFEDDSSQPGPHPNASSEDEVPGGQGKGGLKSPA
# Method in brief: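 HepG2 transiently transfected with GAL4-UAS reporter units and chimeric NR-Gal4 constructs; 24 h compound exposure. Reporter mRNA quantified by RT-PCR, FAM labeling, HpaI digestion and capillary electrophoresis; gain-of-signal versus DMSO.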
# [14] = ATG_NF_kB_CIS: Attagene CIS-FACTORIAL HepG2 Assay for human Nuclear Factor Kappa B (NF-kB) (AID 2282991); conditions: HepG2 Attagene cis-factorial NF-kB reporter mRNA; actives raise or lower the signal
# Method in brief: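 Multiplexed cis-reporter assay in transiently transfected HepG2. 24 h treatment; RNA isolated, RT-PCR, labelled fragments resolved by CE. DMSO baseline.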
# [15] = target: human Peroxisome Proliferator-activated Receptor delta (PPARd), PPARD (gene 5467) (UniProt Q03181); assay: ATG_PPARd_TRANS: Attagene TRANS-FACTORIAL HepG2 Assay for human Peroxisome Proliferator-activated Receptor delta (PPARd) (AID 2283002; active = hit-call score of the fitted dose curve at least 0.9, where 1 is the maximum)
# Sequence of human Peroxisome Proliferator-activated Receptor delta (PPARd), PPARD (gene 5467) (Q03181 whole entry, looked up, the tested form may be a part): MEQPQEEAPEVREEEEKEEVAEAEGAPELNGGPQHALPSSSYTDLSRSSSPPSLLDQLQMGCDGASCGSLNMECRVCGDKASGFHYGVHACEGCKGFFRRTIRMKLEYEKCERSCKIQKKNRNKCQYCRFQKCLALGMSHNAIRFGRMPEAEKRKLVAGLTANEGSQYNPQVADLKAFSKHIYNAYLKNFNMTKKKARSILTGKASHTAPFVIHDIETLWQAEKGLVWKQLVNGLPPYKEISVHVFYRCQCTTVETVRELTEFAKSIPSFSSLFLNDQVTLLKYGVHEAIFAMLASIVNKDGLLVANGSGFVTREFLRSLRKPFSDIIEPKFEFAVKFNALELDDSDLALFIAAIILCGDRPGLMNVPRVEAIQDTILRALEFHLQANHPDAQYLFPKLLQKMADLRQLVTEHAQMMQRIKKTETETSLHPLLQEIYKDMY
# Method in brief: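 HepG2 cells transiently transfected with multiplexed GAL4-UAS reporter units and exogenous chimeric NR-Gal4 proteins; 24 h compound exposure. Reporter mRNA measured by RT-PCR, 6-FAM labelling, HpaI digestion and capillary electrophoresis; gain of signal versus DMSO.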
# [16] = target: Retinoic acid receptor alpha (Homo sapiens) (UniProt P10276); assay: ATG_RARa_TRANS: Attagene TRANS-FACTORIAL HepG2 Assay for human Retinoic Acid Receptor alpha (RARa) (AID 2283005; active = hit-call score of the fitted dose curve at least 0.9, where 1 is the maximum)
# Sequence of Retinoic acid receptor alpha (Homo sapiens) (P10276 whole entry, looked up, the tested form may be a part): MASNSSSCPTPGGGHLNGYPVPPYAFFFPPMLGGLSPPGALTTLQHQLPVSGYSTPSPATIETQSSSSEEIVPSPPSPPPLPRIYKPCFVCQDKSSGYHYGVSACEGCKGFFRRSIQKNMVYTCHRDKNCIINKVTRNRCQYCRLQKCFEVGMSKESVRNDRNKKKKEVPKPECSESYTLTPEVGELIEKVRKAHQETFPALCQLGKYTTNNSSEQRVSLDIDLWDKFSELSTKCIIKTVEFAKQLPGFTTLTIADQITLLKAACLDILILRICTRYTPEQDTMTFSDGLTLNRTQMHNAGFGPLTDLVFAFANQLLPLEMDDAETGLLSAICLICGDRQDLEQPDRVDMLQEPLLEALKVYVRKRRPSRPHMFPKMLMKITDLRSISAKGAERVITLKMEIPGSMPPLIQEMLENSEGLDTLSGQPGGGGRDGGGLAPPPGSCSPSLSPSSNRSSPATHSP
# Method in brief: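 HepG2 cells transiently transfected with multiple reporter units expressing chimeric RARα-GAL4 fusion, with GAL4-UAS-driven reporters. After 24 h compound exposure, reporter mRNA induction quantified by RT-PCR and capillary electrophoresis with fluorescent labeling; gain-of-signal fitted relative to DMSO control.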
# [17] = target: human Retinoic Acid Receptor beta (RARb), RARB (gene 5915) (UniProt P10826); assay: ATG_RARb_TRANS: Attagene TRANS-FACTORIAL HepG2 Assay for human Retinoic Acid Receptor beta (AID 2283004; active = hit-call score of the fitted dose curve at least 0.9, where 1 is the maximum)
# Sequence of human Retinoic Acid Receptor beta (RARb), RARB (gene 5915) (P10826 whole entry, looked up, the tested form may be a part): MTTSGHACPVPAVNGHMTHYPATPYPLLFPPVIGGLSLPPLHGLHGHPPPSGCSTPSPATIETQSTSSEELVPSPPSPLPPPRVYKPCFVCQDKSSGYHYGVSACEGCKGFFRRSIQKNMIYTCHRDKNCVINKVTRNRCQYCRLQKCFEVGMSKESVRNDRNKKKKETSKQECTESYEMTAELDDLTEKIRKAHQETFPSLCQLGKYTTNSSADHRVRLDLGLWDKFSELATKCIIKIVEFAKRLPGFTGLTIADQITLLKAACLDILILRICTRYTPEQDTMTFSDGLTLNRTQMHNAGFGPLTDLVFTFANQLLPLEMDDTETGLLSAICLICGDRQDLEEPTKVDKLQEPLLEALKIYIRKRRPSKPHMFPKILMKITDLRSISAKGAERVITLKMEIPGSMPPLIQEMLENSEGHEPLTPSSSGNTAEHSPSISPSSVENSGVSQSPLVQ
# Method in brief: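 HepG2 cells transiently transfected with multiplexed GAL4-UAS reporter units expressing chimeric NR–Gal4 fusions; 24 h compound exposure. Reporter mRNA quantified by RT-PCR, 6-FAM labelling, HpaI digestion and capillary electrophoresis; gain-of-signal fitted against DMSO baseline.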
# [18] = target: human RAR-related Orphan Receptor beta (RORb), RORB (gene 6096) (UniProt Q92753); assay: ATG_RORb_TRANS: Attagene TRANS-FACTORIAL HepG2 Assay for human RAR-related Orphan Receptor beta (RORb) (AID 2283010; active = hit-call score of the fitted dose curve at least 0.9, where 1 is the maximum)
# Sequence of human RAR-related Orphan Receptor beta (RORb), RORB (gene 6096) (Q92753 whole entry, looked up, the tested form may be a part): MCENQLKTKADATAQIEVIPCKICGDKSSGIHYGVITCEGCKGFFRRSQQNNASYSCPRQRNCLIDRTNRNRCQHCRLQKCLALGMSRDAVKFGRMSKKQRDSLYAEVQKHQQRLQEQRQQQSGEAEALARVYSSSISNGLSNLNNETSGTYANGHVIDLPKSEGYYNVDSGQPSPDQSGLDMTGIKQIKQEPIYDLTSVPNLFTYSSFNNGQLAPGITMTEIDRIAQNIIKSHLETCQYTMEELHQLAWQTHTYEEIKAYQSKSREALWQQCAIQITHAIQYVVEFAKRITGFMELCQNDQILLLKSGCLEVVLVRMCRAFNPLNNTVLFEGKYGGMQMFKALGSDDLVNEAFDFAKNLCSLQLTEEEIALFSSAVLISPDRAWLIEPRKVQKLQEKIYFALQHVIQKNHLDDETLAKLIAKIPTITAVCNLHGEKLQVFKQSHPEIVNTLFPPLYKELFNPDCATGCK
# Method in brief: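 HepG2 cells transiently transfected with GAL4-UAS reporter units expressing chimeric NR-Gal4 protein; reporter mRNA measured 24 h after dosing by RT-PCR, 6-FAM labelling and capillary electrophoresis. Gain-of-signal fitted relative to DMSO baseline.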
smiles,measurement,setting,value
CCC(=O)C(CC(C)N(C)C)(c1ccccc1)c1ccccc1 (stereo unspecified),outcome,[1],inactive
same,outcome,[2],inactive
same,outcome,[3],inactive
same,AC50,[4],48.9 µM (active)
same,outcome,[5],inactive
same,outcome,[6],inactive
same,outcome,[7],inactive
same,outcome,[8],inactive
same,outcome,[9],inactive
same,outcome,[10],inactive
same,outcome,[11],inactive
same,outcome,[12],inactive
same,outcome,[13],inactive
Nc1ccc(Cl)cc1C(=O)c1ccccc1,outcome,[1],inactive
same,outcome,[14],inactive
same,outcome,[2],inactive
same,outcome,[3],inactive
same,outcome,[4],inactive
same,outcome,[8],inactive
same,outcome,[15],inactive
same,AC50,[11],25.8 µM (active)
same,AC50,[12],10500 nM (active)
CC(=O)[O][Hg][c]1ccccc1,AC50,[1],3.71 µM (active)
same,outcome,[14],inactive
same,AC50,[2],2.24 µM (active)
same,AC50,[3],2.5 µM (active)
same,outcome,[4],inactive
same,AC50,[5],2.59 µM (active)
same,AC50,[6],1.17 µM (active)
same,AC50,[7],2.36 µM (active)
same,outcome,[8],inactive
same,outcome,[15],inactive
same,AC50,[9],2.69 µM (active)
same,outcome,[16],inactive
same,AC50,[10],1.18 µM (active)
same,outcome,[11],inactive
same,outcome,[12],inactive
CC(C)OC(=O)Nc1ccccc1,outcome,[1],inactive
same,outcome,[14],inactive
same,outcome,[3],inactive
same,outcome,[4],inactive
same,outcome,[17],inactive
same,outcome,[16],inactive
same,outcome,[11],inactive
same,outcome,[12],inactive
same,outcome,[13],inactive
CC(C)c1ccc(CO)cc1,outcome,[1],inactive
same,outcome,[14],inactive
same,outcome,[2],inactive
same,outcome,[3],inactive
same,outcome,[4],inactive
same,outcome,[5],inactive
same,outcome,[6],inactive
same,outcome,[7],inactive
same,outcome,[8],inactive
same,outcome,[15],inactive
same,outcome,[9],inactive
same,outcome,[10],inactive
same,outcome,[11],inactive
same,outcome,[12],inactive
same,outcome,[18],inactive
CCOP(=S)(OCC)SCSP(=S)(OCC)OCC,outcome,[1],inactive
same,outcome,[14],inactive
same,outcome,[2],inactive
same,outcome,[3],inactive
same,outcome,[4],inactive
same,outcome,[5],inactive
same,outcome,[6],inactive
same,outcome,[7],inactive
same,outcome,[9],inactive
same,outcome,[17],inactive
same,outcome,[16],inactive
same,outcome,[10],inactive
same,outcome,[11],inactive
same,AC50,[12],168 nM (active)
same,outcome,[13],inactive
COS(=O)(=O)c1ccc(C)cc1,outcome,[1],inactive
same,outcome,[14],inactive
same,outcome,[2],inactive
same,outcome,[3],inactive
same,outcome,[4],inactive
same,outcome,[8],inactive
same,outcome,[15],inactive
same,outcome,[11],inactive
same,outcome,[12],inactive
same,outcome,[18],inactive
ClC1=C(Cl)[C@]2(Cl)[C@H]3[C@H]([C@H]4C=C[C@H]3C4)[C@@]1(Cl)C2(Cl)Cl,outcome,[1],inactive
same,outcome,[3],inactive
same,outcome,[4],inactive
same,AC50,[5],2.35 µM (active)
same,AC50,[6],3.97 µM (active)
same,AC50,[7],3.97 µM (active)
same,outcome,[9],inactive
same,AC50,[10],20 µM (active)
same,AC50,[11],64 µM (active)
same,AC50,[12],794 nM (active)
